# Screens deposited in PubChem by National Center for Advancing Translational Sciences (NCATS).
# ELG1 DNA repair: blocks ELG1-dependent DNA repair in HEK293T cells. actives 2.3% (n = 330,000). Potency, µM (highest dose often 46.1 µM), for inactives: at the highest dose activity change, negative = inhibition, most hits filed as inhibitors. HEK293T ELG1-luciferase reporter, luminescence, 16 h; DNA damage induced by 5-fluorouridine; also: % is scaled to controls: 0 for no effect and ±100 for the full control effect; nearly all actives have a fitted effect of over 55% in size
#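 DMSO vehicle served as the neutral condition. Each well held 2,000 cells given 5-fluorouridine plus compound; after 16 hr at 37 °C/5% CO2, ONE-Glo was added and luciferase measured 30 min later.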
# KB-V1 cytotox: KB-V1 MDR subline cytotoxicity; KB-V1 MDR cells viability, CellTiter-Glo, 72 h; Potency, µM (highest dose often 46.1 µM), most hits filed as cytotoxic; actives 3.4% (n = 400,000); AID 1347076; also: % is scaled to controls: 0 for no effect and ±100 for the full control effect; nearly all actives have a fitted effect of over 60% in size
#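 In this primary screen, KB-V1 cells overexpressing P-gp are incubated with library compounds (lowest to highest concentration) for 72 h at 37 degrees C before a luminescent ATP viability read.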
# KB-3-1 tox: kills parental KB-3-1 adenocarcinoma cells | AID 1347075 | Potency, µM (doses to about 46.1 µM), usual class: cytotoxic | actives 1.4% (n = 400,000) | KB-3-1 viability, CellTiter-Glo ATP luminescence, 72 h; also: % is scaled to controls: 0 for no effect and ±100 for the full control effect; nearly all actives have a fitted effect of over 60% in size
#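 KB-3-1 cells, DMEM (no phenol red) + 10% FBS; compound by pin transfer, 72 h, 37 °C. Readout: CellTiter-Glo luminescence after 10 min. Data normalized, curve-fitted.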
# SW480 rerep: induces DNA re-replication in SW480 colon adenocarcinoma cells; Potency, µM (doses to about 46.1 µM), inactives show at the top dose re-replication activation, actives largely listed as activators; SW480 DNA re-replication, Hoechst DNA content imaging, 48 h; actives 1.8% (n = 340,000); also: % of control where 0% means no effect; nearly all actives have a fitted effect of over 55% in size
#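 Image-based read-out: total Hoechst fluorescence of nuclei (405 nm excitation, 500-530 nm emission), with hits raising the fraction of high-intensity nuclei. SW480 colon cells incubated 48 hr with compounds at 37 C.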
# MCF10A rereplic: inducers of DNA re-replication in MCF 10A breast cells | Potency, µM (titrated, usually from 46.1 µM), for the others: at the highest dose activity, positive = re-replication, usual class: activators | actives 2.9% (n = 350,000) | MCF 10A DNA re-replication, Hoechst nuclear intensity, 48 h; also: % of control where 0% means no effect; nearly all actives have a fitted effect of over 50% in size
# * = called active by the depositor; i = inactive; ? = inconclusive; · = not tested or not shown. Compounds with a hit are over-represented: about 8.2% of the library has one in this group of screens. Calls follow the shape of the dose curve; as a rule, active = well fitted curve in the direction sought with a large enough effect; inconclusive = small, poorly fitted or top-dose-only effect, or another doubt; inactive = no such curve, though single readings can be large; an effect the other way counts as inactive or inconclusive. Potency is read from the fitted curve at half-maximal effect.
SMILES,ELG1 DNA repair,KB-V1 cytotox,KB-3-1 tox,SW480 rerep,MCF10A rereplic
COc1ccc2[nH]c3c(c2c1)CCNC3c1ccc([N+](=O)[O-])o1 (centres undefined),?,i,i,15%,6%
COc1ccccc1-c1cnc(C(O)c2ccccc2)[nH]1 (centres undefined),·,?,i,·,·
O=C(Nc1cccc(S(=O)(=O)NCc2ccco2)c1)c1cc(-c2ccccc2)nc2ccccc12,21µM*,?,?,28%,?
COc1ccccc1C(=O)NCC(c1cccs1)N1CCc2ccccc21 (centres undefined),?,?,?,14%,18µM*
C=C1C=C(C(F)F)n2ncc(C(=O)Nc3ccc(Br)cc3C(F)(F)F)c2N1,·,i,i,·,·
Nc1ccc(S(=O)(=O)NN=Cc2ccccc2[N+](=O)[O-])cc1,·,i,i,-4%,7%
COc1ccc(-c2cc(-c3cc(C)ccc3O)[nH]n2)cc1,?,?,?,?,18µM*
Cc1ccc(-n2c(=O)c3sc4ccccc4c3n(CC(=O)NC3CCCC3)c2=O)cc1C,·,i,i,·,·
COc1ccccc1-c1sc2ccccc2c1C#Cc1ccc(N(C)C)cc1,?,i,i,8.2µM*,?
COc1ccc2sc(-c3ccccc3OC)c(-c3ccc(OC)nc3)c2c1,?,i,i,-4%,23µM*
CCN(CC)c1ccc(NC(=O)c2cc(CN3CCCC3)on2)c(C)c1,·,i,i,·,·
COc1ccc(S(=O)(=O)N2CCC3(CC2)OCCN3S(=O)(=O)c2c(C)cc(C)cc2C)cc1,-15%,i,i,4%,-2%
COc1ccc(CNCCC(c2ccc(OC(C)C)cc2)c2ccccc2OC)cc1 (centres undefined),-11%,21µM*,?,?,?
Nc1cc(S(=O)(=O)N2CCCCC2)ccc1N1CCCCC1,16%,18µM*,?,-3%,4%
CC(C)OP(=O)(OC(C)C)/C(C=O)=N\Nc1ccc([N+](=O)[O-])cc1,23µM*,i,?,-15%,0%
CCc1cccc(CC)c1NC(=O)c1c(C)oc2ccc(O)c(CN3CCOCC3)c12,·,i,i,·,·
COC(=O)CSc1nc2ccc(NC(=O)c3ccccc3C(=O)N3CCOCC3)cc2s1,-1%,?,i,-4%,1%
O=c1c(NCc2ccccc2Cl)nccn1-c1ccccc1,·,i,i,·,·
CCc1ccc(N2CC(C(=O)Nc3ccc(C)c(S(=O)(=O)N4CCOCC4)c3)CC2=O)cc1 (centres undefined),21µM*,23µM*,i,0%,1%
Cc1ccccc1Nc1c(-c2ccc(N3CCOCC3)cc2)nc2ccc(Cl)cn12,·,i,i,·,·
COC(=O)c1ccc(-c2ccco2)n1Cc1nc(-c2ccc(OC)c(OC)c2)oc1C,?,i,?,15%,18µM*
O=c1c2c3nc4ccccc4nc3n(-c3ccc4c(c3)OCCO4)c2ncn1C1CCCC1,27%,?,?,13µM*,7.1µM*
COc1ccc(NC(=O)CN2c3cccc4cccc(c34)S2(=O)=O)c(OC)c1,?,i,i,12%,-11%
CCCC(=O)Nc1cc(Cl)ccc1N1CCN(C(=O)CC)CC1,-7%,?,i,21%,18µM*
CC1(C)Cc2c(sc3ncnc(NNC(=S)NCc4ccccc4)c23)CO1,-30%,?,5.2µM*,3.7µM*,3.3µM*
SMILES,ELG1 DNA repair,KB-V1 cytotox,KB-3-1 tox,SW480 rerep,MCF10A rereplic
COc1ccc(-c2oc3ncn4nc(-c5ccccc5Br)nc4c3c2-c2ccc(OC)cc2)cc1,·,i,i,·,·
CC1Cc2ccccc2N1S(=O)(=O)c1nnc(NC(=O)c2ccccc2Br)s1 (centres undefined),·,i,i,·,·
COc1cc(CCC(=O)Nc2ccc(Cl)c(C(F)(F)F)c2)cc(OC)c1OC,?,16µM*,i,2%,17%
Cc1noc(/C=C/N(C)C)c1S(=O)(=O)N1CCN(c2ccccc2)CC1,?,i,i,3%,?
COCCNC(=O)C1(C)CCCN(Cc2ccc(Oc3ccccc3)cc2)C1 (centres undefined),·,?,i,·,·
COC(=O)Nc1ccc2ccc3c(NC(=O)OC)ccc4ccc1c2c43,·,·,·,?,21µM*
O=S(=O)(Nc1cccc2cccnc12)c1ccccc1,-20%,?,?,23µM*,21µM*
COc1cc(/C=C/C2=NNC(=O)CC2)cc(OC)c1OC,?,?,0.52µM*,2%,4%
COc1cc(/C=N/NC(=O)c2sc3nc(C)cc(C)c3c2N)ccc1O,0%,i,i,?,15µM*
c1ccc(-c2nnc(SCc3nc4ccccc4[nH]3)n2Cc2ccco2)cc1,21µM*,?,i,-3%,23%
COc1cnc(-c2ccccn2)nc1Sc1ccc(C)cc1,23µM*,i,i,?,18%
CC(=O)Nc1ccc(NC(=O)C2Cc3c(-c4cccc(C(C)=O)c4)ccnc3O2)cc1 (centres undefined),·,i,i,·,·
CCC(=O)N(C)C[C@H]1Oc2cc(Br)ccc2S(=O)(=O)N([C@@H](C)CO)C[C@H]1C,·,i,i,·,·
O=C(C/C=N\O)Nc1ccc(Oc2ccccc2)cc1,-8%,i,i,17%,20%
O=C(CN1C(=O)NC2(CCCCC2)C1=O)Nc1ccc(F)cc1,-14%,i,i,5%,1%
COc1ccc(NC(=O)C2Cc3c(-c4cccc(NC(C)=O)c4)ccnc3O2)cn1 (centres undefined),·,i,4.6µM*,·,·
Cc1ccc(C(=O)c2cc([N+](=O)[O-])ccc2N2CCOCC2)cc1,?,0.82µM*,2.1µM*,3.7µM*,3.7µM*
CC(C)N1CCC(C)(C(=O)Nc2ccc(Cl)c(Cl)c2)C1 (centres undefined),·,i,i,·,·
Clc1ccccc1-c1nn2c(-c3ccncc3)nnc2s1,10µM*,?,i,-2%,-1%
CCCC(=O)N1CCN(c2ccc(NC(=O)c3ccc([N+](=O)[O-])o3)cc2)CC1,?,?,i,7%,?
N#Cc1ccccc1OC1=NS(=O)(=O)c2ccccc21,·,i,i,·,·
CC1CC(C)CN(CCCNC(=O)c2ccc3c(c2)N(Cc2ccccc2)C(=O)c2ccccc2S3=O)C1 (centres undefined),0%,i,i,?,12µM*
COc1ccc(-c2oc3ncnc(NCCN4CCOCC4)c3c2-c2ccc(OC)cc2)cc1,?,?,?,8%,?
